We go through 29 compounds from PubChem BioAssay (NCATS).

In experiment [1] the target is Cellular tumor antigen p53 (Homo sapiens) (UniProt P04637). Kind of experiment: Primary qHTS for small molecule compounds that upregulate eGFP-tagged delta133p53alpha (in N-terminal) cells. (AID 2060322).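 For activation: series mostly up to about 56 µM; 0% = DMSO vehicle and 100% = reference activator.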 Note: nearly all actives have a fitted effect of over 75% in size. Note: potency is the fitted concentration of half-maximal effect. The conditions noted are these: NCI-H358 eGFP-delta133p53alpha fluorescence, 24 h; activation: hits give high values. The gist of the method: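 NCI-H358 cells pre-induced 24 h with 10 ng/ml doxycycline to express N-terminal eGFP-delta133p53alpha, then dosed 24 h at 37C without doxycycline; fixed, Hoechst-stained, GFP intensity by laser scanning cytometry, normalized to DMSO (0%) and 57.5 uM 5-azacytidine (100%).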
Sequence of Cellular tumor antigen p53 (Homo sapiens) (P04637 whole entry, looked up): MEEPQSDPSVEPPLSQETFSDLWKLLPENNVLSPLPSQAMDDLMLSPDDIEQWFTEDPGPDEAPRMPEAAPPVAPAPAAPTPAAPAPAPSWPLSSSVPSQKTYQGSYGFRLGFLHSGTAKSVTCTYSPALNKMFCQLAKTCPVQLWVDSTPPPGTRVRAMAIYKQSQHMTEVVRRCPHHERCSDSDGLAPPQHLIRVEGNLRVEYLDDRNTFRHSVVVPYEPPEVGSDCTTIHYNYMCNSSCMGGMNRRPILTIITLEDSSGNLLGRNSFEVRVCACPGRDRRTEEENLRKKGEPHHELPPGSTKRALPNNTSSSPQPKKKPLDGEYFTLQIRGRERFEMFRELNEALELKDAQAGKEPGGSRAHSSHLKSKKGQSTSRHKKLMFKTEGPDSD

For experiment [2], the target named is Aldehyde dehydrogenase, mitochondrial (Homo sapiens) (UniProt P05091). The experiment in a line: qHTS for Inhibitors of the Aldehyde Dehydrogenase Family (ALDH2) Primary screen (AID 2061308).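 Note: plate controls were vehicle for no effect and reference inhibitor for full effect; nearly all actives have a fitted effect of over 55% in size.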 A general note: qHTS replaces the single test concentration by a dilution series.
The target in experiment [3] is Retinaldehyde dehydrogenase 3 (Homo sapiens) (UniProt P47895). The experiment in a line: qHTS for Inhibitors of the Aldehyde Dehydrogenase Family (ALDH1A3) Validation screen (AID 2061312). Note: % is set by controls: 0 for no effect and ±100 for the full control effect; nearly all actives have a fitted effect of over 45% in size.
Experiment [4] has the same target. Kind of experiment: qHTS for Inhibitors of the Aldehyde Dehydrogenase Family (ALDH1A3) Primary screen (AID 2061315).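 Note: plate controls were DMSO vehicle for no effect and reference inhibitor for full effect.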

“And” between values parts separate entries of the source, which are not always exact repeats. Equal entries are not always repeated. Results filed as inconclusive are left out. A number with no mark means an inactive call. The source made the active and inactive calls. Calls come from the whole dose curve; as a rule, active = well fitted curve in the direction sought with a large enough effect; inconclusive = small, poorly fitted or top-dose-only effect, or another doubt; inactive = no such curve, though single readings can be large; an effect the other way counts as inactive or inconclusive. Numbered stars: 1 amine (or outer) side, 2 acyl side, 3 side chain; on linkers, the order of the positions; unused ones are H or OH. Bridge positions count the residues as written; N and C are the ends. Square brackets hold non-standard residues; d marks the D form. Peptide text beside a SMILES is read from it. * marks the point of attachment. ξ: configuration not given here. ξhTyr(3S-OH,4S-OH,3'-OSO3H) = NC(C(=O)O)[C@H](O)[C@@H](O)c1ccc(O)c(OS(=O)(=O)O)c1; Orn(4R-OH,5R-OH) = O=C([C@H](C[C@@H](O)[C@@H](O)N[*:3])N[*:1])[*:2]; X6 = CCCCCOc1ccc(-c2cc(-c3ccc(C(=O)*)cc3)no2)cc1; X7 = C[C@H]1CN([*:1])C(C(=O)[*:2])[C@H]1O; ξGln(3R-OH) = NC(=O)C[C@@H](O)C(N)C(=O)O; ξPro(4R-OH) = O=C(O)C1C[C@@H](O)CN1; ξThr(3R) = C[C@@H](O)C(N)C(=O)O

`CC(C)NC(=O)c1ccc(C#Cc2ccncc2)cn1`: the activation in experiment [1] was 14.8%. The Potency result in experiment [2], in experiment [3] and in experiment [4] was “inactive” throughout.

As for `O=C1CSc2ccccc2N1Cc1cccc(C(F)(F)F)c1`, the activation in experiment [1] is 3.34%. Moreover, the Potency result in experiment [2], in experiment [3] and in experiment [4] was “inactive” throughout.

As for `O=c1cc(OCc2ccc(F)cc2)ccn1-c1ccc(OCCN2CCCC2)cc1`, the activation in experiment [1] was -0.955%. Also, the Potency entry in experiment [2], in experiment [3] and in experiment [4] was “inactive” in each case.

Turning to `Cc1[nH]c2ccccc2c1CCNC(=O)c1cccs1`, the activation in experiment [1] was -18.1%. For the same compound, the Potency result in experiment [2], in experiment [3] and in experiment [4] was “inactive” throughout.

Take `Cc1ccc(N2CCN(CCC3NC(=O)c4ccccc43)CC2)cc1C` (stereo unspecified): the activation in experiment [1] is -7.16%. In addition, the Potency entry in experiment [2], in experiment [3] and in experiment [4] was “inactive” each time.

Turning to `CN1CCN(C2=Nc3ccccc3Nc3ccc(OS(=O)(=O)C(F)(F)F)cc32)CC1`, in experiment [1], the activation is -11.9%. The Potency entry in experiment [2], in experiment [3] and in experiment [4] was “inactive” throughout.

For `CCOc1nc2cccc(C(=O)O)c2n1Cc1ccc(-c2ccccc2-c2noc(=O)[nH]2)cc1`, the activation in experiment [1] was 0.955%. In addition, the Potency entry in experiment [2], in experiment [3] and in experiment [4] was “inactive” throughout.

In the case of `CC1(C)CC(NC(=O)C(=O)Nc2ccc(Cl)cc2)CC(C)(C)N1`, in experiment [1], the activation is 8.11%. The Potency entry in experiment [2], in experiment [3] and in experiment [4] was “inactive” each time.

Consider `O=C(NC1CCN(CC(F)(F)F)CC1)c1ccc(-c2cccc(F)c2)nc1`, for which the activation in experiment [1] was -16.7%. The Potency entry in experiment [2], in experiment [3] and in experiment [4] was “inactive” throughout.

Take `CC(=O)NCC(=O)N1C2CCC1c1cc(Nc3ncc(C(F)(F)F)c(NC4CCC4)n3)ccc12` (stereo unspecified): the Potency in experiment [1] is 3.79 µM (active). Further, the Potency result in experiment [2], in experiment [3] and in experiment [4] was “inactive” throughout.

As for `O=C(/C=C/c1c(C(=O)O)[nH]c2cc(Cl)cc(Cl)c12)Nc1ccccc1`, the activation in experiment [1] is -11.9%. Further, the Potency entry in experiment [2], in experiment [3] and in experiment [4] was “inactive” each time.

In the case of `CC(C)(O)c1ccn2c(-c3ccc(F)c(-c4ccc(F)cc4C#N)c3)cnc2c1F`, the activation in experiment [1] was -22.4%. Further, the Potency entry in experiment [2], in experiment [3] and in experiment [4] was “inactive” each time.

As for `O=C(CCCCC1CCCCC1)N1CCC(c2cnc[nH]2)CC1`, the activation in experiment [1] is -1.91%. Moreover, the Potency entry in experiment [2], in experiment [3] and in experiment [4] was “inactive” in each case.

For the compound `CC(C)NCC(C(=O)N1CCN(c2ncnc3c2C(C)CC3O)CC1)c1ccc(Cl)cc1` (stereo unspecified), the activation in experiment [1] was 0.955%. Moreover, the Potency entry in experiment [2], in experiment [3] and in experiment [4] was “inactive” throughout.

For `COc1cccc(-c2cc(NCc3ccc4c(c3)OCO4)nc(N)n2)c1`, the activation in experiment [1] is -3.82%. Further, the Potency entry in experiment [2], in experiment [3] and in experiment [4] was “inactive” throughout.

As to `Cn1nc(C(C)(C)C)cc1C(=O)NC(Cc1cccc(Cl)c1)C(=O)NCC#N` (stereo unspecified), the activation in experiment [1] was -4.3%. Also, the Potency entry in experiment [2], in experiment [3] and in experiment [4] was “inactive” each time.

Turning to `CC(=O)[C@H]1CC[C@H]2[C@@H]3C=CC4=CC(=O)CC[C@@]4(C)[C@@H]3CC[C@]12C`, the activation in experiment [1] was -8.47% and 12.4%. Also, the Potency result in experiment [2], in experiment [3] and in experiment [4] was “inactive” throughout.

Regarding `Cc1c(C(=O)Nc2ccc(N3CCC(N4CCOCC4)CC3)c(C#N)c2)cnn1-c1ccc(Cl)cc1`, the activation in experiment [1] is 15.8%. In addition, the Potency entry in experiment [2], in experiment [3] and in experiment [4] was “inactive” in each case.

On to `Cc1nc(C#Cc2ccnc(Cl)c2)c(C)n1-c1ccc(F)cc1`, for which the activation in experiment [1] was -12.9%. Moreover, the Potency entry in experiment [2], in experiment [3] and in experiment [4] was “inactive” each time.

As to `CCOc1ccc(NC(=S)N2CCC(C(O)(c3ccccc3)c3ccccc3)CC2)cc1`, in experiment [1], the activation is -0.955%. Besides, the Potency result in experiment [2], in experiment [3] and in experiment [4] was “inactive” each time.

Take `CO[C@H]1C=CO[C@@]2(C)Oc3c(C)c(O)c4c(O)c(c5c(c4c3C2=O)NC2(CCN(CC(C)C)CC2)N=5)=NC(=O)C(C)=CC=C[C@H](C)[C@H](O)[C@@H](C)[C@@H](O)[C@@H](C)[C@H](OC(C)=O)[C@H]1C`: the activation in experiment [1] is 0.549%. Besides, the Potency result in experiment [2], in experiment [3] and in experiment [4] was “inactive” each time.

Regarding `CC(C)Oc1ccc(-c2cnc3c(-c4ccnc5ccccc45)cnn3c2)cc1`, the activation in experiment [1] is -6.21%. The Potency result in experiment [2], in experiment [3] and in experiment [4] was “inactive” throughout.

Regarding `Cc1cc(OCCN2CCOCC2)nn1-c1ccc2ccccc2c1`, the activation in experiment [1] was 4.3%. Also, the Potency result in experiment [2], in experiment [3] and in experiment [4] was “inactive” each time.

Take `Cc1ccccc1C(=O)Nc1ccc(C(=O)N2CCCC(N(C)C)c3ccccc32)cc1` (stereo unspecified): the Potency in experiment [1] was 3.89 µM (active). Moreover, the Potency entry in experiment [2], in experiment [3] and in experiment [4] was “inactive” throughout.

On to `CC1(C)CC=C(C#Cc2ccccc2)c2cc(/C=C/c3ccc(C(=O)O)cc3)ccc21`, for which, in experiment [1], the activation is -5.73%. Also, the Potency result in experiment [2], in experiment [3] and in experiment [4] was “inactive” each time.

Turning to `Cc1cc(C)c(-c2csc(NC(=O)c3ccccc3)n2)c(C)c1`, the activation in experiment [1] is 21%. The Potency entry in experiment [2], in experiment [3] and in experiment [4] was “inactive” in each case.

In the case of `COc1cccc(-n2nc(C(=O)O)cc2-c2ccc(C3CCCCC3)c(Cl)c2)c1`, the activation in experiment [1] is 1.43%. Also, the Potency entry in experiment [2], in experiment [3] and in experiment [4] was “inactive” each time.

With `CN(C)CCc1c[nH]c2ccc(C[C@H]3COC(=O)N3)cc12`, the activation in experiment [1] was -0.837% and -21.4% and -11.5%. The Potency entry in experiment [2], in experiment [3] and in experiment [4] was “inactive” in each case.

`CCCCCOc1ccc(-c2cc(-c3ccc(C(=O)N[C@H]4C[C@@H](O)[C@@H](O)NC(=O)C5[C@@H](O)[C@@H](C)CN5C(=O)C([C@H](O)CC(N)=O)NC(=O)C([C@H](O)[C@@H](O)c5ccc(O)c(OS(=O)(=O)O)c5)NC(=O)C5C[C@@H](O)CN5C(=O)C([C@@H](C)O)NC4=O)cc3)no2)cc1` (stereo partly drawn) (X6-[Orn(4R-OH,5R-OH)][ξThr(3R)][ξPro(4R-OH)][ξhTyr(3S-OH,4S-OH,3'-OSO3H)][ξGln(3R-OH)][X7]; lactam 1-C): in experiment [1], the activation is -0.955%. For the same compound, the Potency result in experiment [2], in experiment [3] and in experiment [4] was “inactive” each time.
